TDP1 cell noCPT: qHTS for Inhibitors of human tyrosyl-DNA phosphodiesterase 1 (TDP1): qHTS in cells in absence of CPT; DT40 Tdp1-/- hTDP1 cells, no CPT, ATP luminescence, 48 h; Potency, µM (series often up to 46.2 µM), most hits filed as inhibitors; actives 15% (n = 420,000); AID 686978, 2013; further: nearly all actives have a fitted effect of over 55% in size
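Chicken DT40 Tdp1-/- cells stably complemented with human TDP1 were seeded at 400 cells/well with DMSO in place of 20 nM camptothecin. After compound pinning, cells grew at least 48 hr at 37 °C; viability read by CellTiter-Glo luminescence.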
IL-1B inflam inh: qHTS for Inhibitors of Inflammasome Signaling: IL-1-beta AlphaLISA Primary Screen; THP-1 LPS/ATP IL-1B secretion, AlphaLISA, 16 h; hits give low values; activity change, % at 57.5 µM; actives 4.7% (n = 360,000); AID 743279, 2014; in the data active means activity change below about -50%; inconclusive means mostly about -30% to -49%
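Secreted IL-1B measured by AlphaLISA bead assay after 16 h compound exposure of THP-1 cells; compounds (final up to 57.5 uM) added 1 h before LPS (250 ng/mL) and ATP (1.25 mM) stimulation; lower signal means less secretion.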
TDP1 cell CPT: qHTS for Inhibitors of human tyrosyl-DNA phosphodiesterase 1 (TDP1): qHTS in cells in presence of CPT; Potency, µM (titrated, usually from 46.2 µM), most hits filed as inhibitors; actives 12% (n = 420,000); chicken DT40 Tdp1-/-;hTDP1 cells + 20 nM CPT, ATP luminescence, 48 h; further: nearly all actives have a fitted effect of over 55% in size
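Chicken DT40 Tdp1-/- cells stably complemented with human TDP1 were seeded at 400 cells/well in medium containing 20 nM camptothecin, exposed to pin-transferred compounds, and grown at 37 °C for at least 48 hr. Viability was read as ATP luminescence.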
HT1080 IDH1KD tx: qHTS for induction of synthetic lethality in tumor cells producing 2HG: qHTS for the HT-1080-IDH1KD cell line. Potency, µM (highest dose often 46.1 µM), most hits filed as cytotoxic. actives 2% (n = 360,000). HT-1080 IDH1 knockdown viability, ATP luminescence, 48 h. AID 686971, 2013
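After a 2 h attachment period, IDH1KD HT-1080 cells took pin-transferred compound for 48 h at 37 °C; ATP-based luminescence after 10 min room-temperature reagent incubation reported viability.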
HT1080-NT tox: qHTS for induction of synthetic lethality in tumor cells producing 2HG: qHTS for the HT-1080-NT fibrosarcoma cell line; HT-1080-NT fibrosarcoma viability, CellTiter-Glo ATP luminescence, 48 h; Potency, µM (highest dose often 46.1 µM), hits mostly cytotoxic; actives 1.6% (n = 360,000); AID 686970, 2013;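 further: NT is the 2HG producing partner of a matched IDH1 knockdown line; nearly all actives have a fitted effect of over 55% in size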
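Viability by CellTiter-Glo luminescence after 48 h compound exposure at 37C of HT-1080-NT cells (750/well, RPMI, 5% FBS). % activity scaled between DMSO wells and medium-only wells, then curve-fitted and categorized by curve class.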
Each line names hits and unclear results; the compound was inactive in the other large screens. Compounds with a hit are over-represented: about 19% of the library has one in this group of screens. Unless noted, the call rests on the fitted dose curve; in most records, active means well fitted curve in the direction sought with a large enough effect; inconclusive means small, poorly fitted or top-dose-only effect, or another doubt; inactive means no such curve, though single readings can be large; an effect the other way counts as inactive or inconclusive.

CC(C)OCCCNC(=O)CN1C(=O)CSc2ccc(S(=O)(=O)N3CCOCC3)cc21	none
CCOc1cc(-c2cc(-c3ccc(C)o3)nc(N)c2C#N)ccc1O	TDP1 cell noCPT 16µM, TDP1 cell CPT 16µM, HT1080 IDH1KD tx inconclusive, HT1080-NT tox inconclusive
COc1ccc(/C=N/NC(=O)c2cc(-c3ccc4c(c3)OCO4)n[nH]2)cc1OC	TDP1 cell noCPT 12µM, IL-1B inflam inh inconclusive, TDP1 cell CPT 18µM
CS(=O)(=O)N(CC(=O)N/N=C/c1cc([N+](=O)[O-])ccc1Cl)c1ccccc1	TDP1 cell noCPT 18µM, TDP1 cell CPT inconclusive
O=C(NC1CCCCC1)C(c1ccnc2ccccc12)n1c(=O)c(-c2cc3ccccc3[nH]2)nc2ccccc21 (configuration not stated)	TDP1 cell noCPT 14.6µM, TDP1 cell CPT inconclusive, HT1080-NT tox inconclusive
Cc1ccc(NC(=O)c2ccc(Cl)c(NC(=O)c3cccs3)c2)cc1	TDP1 cell noCPT inconclusive, TDP1 cell CPT inconclusive, HT1080 IDH1KD tx inconclusive, HT1080-NT tox inconclusive
Cc1ccc(C(=O)Nc2nnc(-c3ccc(C(C)(C)C)cc3)s2)cc1	TDP1 cell noCPT inconclusive, TDP1 cell CPT inconclusive
CN(CC(=O)Nc1ccc(OC(F)(F)F)cc1)C(=O)c1ccccc1SCC(=O)N1CCCC1	TDP1 cell noCPT inconclusive, TDP1 cell CPT 23µM
Nc1nnnn1CC(=O)N/N=C/c1cc([N+](=O)[O-])ccc1Cl	TDP1 cell noCPT 10µM, TDP1 cell CPT 15µM
COc1ccc(-c2cc(C(F)(F)F)n3nc(C(=O)Nc4sc5c(c4C(=O)OC(C)C)CCCC5)cc3n2)cc1OC	none (no result: IL-1B inflam inh, HT1080 IDH1KD tx, HT1080-NT tox)
CCCCNc1nc(Nc2ccc(C)c(Cl)c2)c2cnn(C)c2n1	TDP1 cell noCPT inconclusive, IL-1B inflam inh -65.6, TDP1 cell CPT 23.1µM, HT1080-NT tox inconclusive
C=CCNc1nc2c(c(=O)n(C)c(=O)n2C)n1CC	none
Cc1ccc(C)n1-c1ccc(N2CCOCC2)c(Br)c1	TDP1 cell noCPT 15µM, IL-1B inflam inh inconclusive, TDP1 cell CPT 18µM, HT1080 IDH1KD tx inconclusive, HT1080-NT tox inconclusive
COc1ccc(NC(C)=O)cc1CNC(=O)COc1ccccc1C(=O)Nc1cccc(C)c1C	TDP1 cell noCPT 4.11µM, TDP1 cell CPT inconclusive
CCOC(=O)C(C(=O)OCC)N(C#N)c1nc(C)cc(C)n1	none
COc1ccc(C(C(=O)NC2CCCCC2)n2c(=O)c(-c3cc4ccccc4[nH]3)nc3ccccc32)cc1 (configuration not stated)	TDP1 cell noCPT 14.6µM, TDP1 cell CPT inconclusive
Cc1ccc2c(c1)CN(CCNC(=O)C(C)Oc1ccccc1)CC(C)O2 (configuration not stated)	none (no result: IL-1B inflam inh, HT1080 IDH1KD tx, HT1080-NT tox)
CCCNC(=O)c1c(N)n(-c2ccc3c(c2)OCO3)c2nc3ccccc3nc12	TDP1 cell noCPT 14.6µM, TDP1 cell CPT 8.2µM
O=S1(=O)CC(N2CCC(Cc3ccccc3)CC2)CN1Cc1ccc(F)cc1 (configuration not stated)	TDP1 cell noCPT 13µM, TDP1 cell CPT 26µM, HT1080 IDH1KD tx inconclusive
O=C(Nc1cccc([N+](=O)[O-])c1)c1cc2ccccc2cc1O	TDP1 cell noCPT 2.59µM, IL-1B inflam inh inconclusive, TDP1 cell CPT 4.11µM, HT1080 IDH1KD tx 3.66µM, HT1080-NT tox 3.66µM
O=C(c1ccccc1)c1ccc(-c2ccc(O)cc2)cc1	IL-1B inflam inh -81, HT1080 IDH1KD tx inconclusive, HT1080-NT tox 18µM
O=C(NCC(c1ccc(F)cc1)N1CCOCC1)c1ccc(-c2ccccc2)cc1 (configuration not stated)	TDP1 cell noCPT inconclusive, TDP1 cell CPT 16µM
CCN1CCC(N(Cc2ccc3c(c2)OCO3)C(=O)Nc2ccc(Br)c(C)c2)CC1	TDP1 cell noCPT 16µM, TDP1 cell CPT inconclusive (no result: IL-1B inflam inh, HT1080 IDH1KD tx, HT1080-NT tox)
N#Cc1ccc(CN2CCN(C(=O)C3CC(=O)N(c4ccccc4F)C3)CC2)cc1 (configuration not stated)	none
Cc1ccc(N(CC(=O)Nc2c(C)cccc2C)S(C)(=O)=O)cc1	none
CCCn1cc(SCC(=O)Nc2ccc3c(c2)OCO3)c2ccccc21	TDP1 cell noCPT inconclusive, IL-1B inflam inh inconclusive
C=CCN1C(=O)c2ccccc2NC1c1ccc(Br)s1 (configuration not stated)	TDP1 cell noCPT inconclusive
COc1ccc(CC(=O)Nc2sc3c(c2C(N)=O)CCCC3)cc1	TDP1 cell noCPT inconclusive
CCC1(OC(=O)CN(C)C)C(=O)OCc2c1cc1n(c2=O)Cc2cc3c(N)cccc3nc2-1 (configuration not stated)	TDP1 cell noCPT 0.184µM, IL-1B inflam inh -97.1, TDP1 cell CPT 0.164µM, HT1080 IDH1KD tx 7.31µM, HT1080-NT tox 7.31µM
CCCCC(=O)NC(c1ccccc1)c1ccc2cccnc2c1O (configuration not stated)	TDP1 cell noCPT 0.73µM, TDP1 cell CPT 0.58µM, HT1080 IDH1KD tx inconclusive, HT1080-NT tox inconclusive
O=C1C=C(Nc2ccc(Cl)cc2Cl)CC(c2ccco2)C1 (configuration not stated)	TDP1 cell noCPT 4.11µM, TDP1 cell CPT 3.66µM, HT1080 IDH1KD tx 2.31µM, HT1080-NT tox 3.66µM
Oc1c(N=Nc2ccccc2)sc2ccccc12	none
COC(=O)c1ccc(NC(=O)C2CC3CCC2C3)cc1 (configuration not stated)	none
O=c1c(Cl)c(Cl)cnn1Cc1nnc(-c2ccc(Cl)cc2)o1	TDP1 cell noCPT 0.92µM, IL-1B inflam inh -100.7, TDP1 cell CPT 0.82µM, HT1080 IDH1KD tx 8.2µM, HT1080-NT tox 16.4µM
CC(C)NC(=O)c1ccccc1NC(=O)C(C)Oc1ccccc1 (configuration not stated)	none
CCOc1ccccc1NC(=S)N1CCC(c2nc3ccccc3o2)CC1	TDP1 cell noCPT inconclusive, TDP1 cell CPT inconclusive
COc1ccc(CCNC(=O)C(=O)NCC2CCCN2S(=O)(=O)c2cccs2)cc1 (configuration not stated)	TDP1 cell noCPT inconclusive, TDP1 cell CPT inconclusive
NNC(=O)CCn1nnc2ccccc21	none
CC[C@@H](C)[C@H](NS(=O)(=O)c1cccc2ccccc12)C(=O)N[C@H](C=O)Cc1c[nH]c2ccccc12	TDP1 cell noCPT 5.3µM, TDP1 cell CPT 5.9µM (no result: IL-1B inflam inh, HT1080 IDH1KD tx, HT1080-NT tox)
COc1ccc(C2=C(C)C(=NCCCN3CCN(c4cc(C)ccc4C)CC3)NS2(=O)=O)cc1	TDP1 cell CPT 4.6µM (no result: IL-1B inflam inh, HT1080 IDH1KD tx, HT1080-NT tox)
O=C(c1ccoc1)N1CCC2(CCCN(Cc3ccc(F)c(F)c3)C2)C1 (configuration not stated)	TDP1 cell CPT inconclusive
Cc1ccc(NS(=O)(=O)c2cccc(C(=O)N3CCCCC3)c2)cc1	TDP1 cell noCPT inconclusive
CCSc1nc(-c2ccc(OC)cc2)cc(-c2ccccc2)c1C#N	TDP1 cell noCPT 23µM, TDP1 cell CPT inconclusive
CCOC(=O)C1CCN(C(=O)C(=O)Nc2ccc3nc4n(c(=O)c3c2)CCCCC4)CC1	TDP1 cell noCPT inconclusive
O=C(NCC(c1ccco1)N1CCCC1)c1ccc(S(=O)(=O)Nc2ccccc2Cl)cc1 (configuration not stated)	TDP1 cell CPT inconclusive

Compound activity: PubChem BioAssay, National Center for Advancing Translational Sciences (NCATS)
